Bioassay records as filed in PubChem.
The full list was thinned out, with hits kept by preference.
Tg IFNy HTS – inhibitors of Toxoplasma gondii growth with IFN-gamma; Toxoplasma gondii growth in IFN-gamma-treated host cells; stronger effect = lower value; activity change, negative = inhibition, % (test concentration not listed); 69,000 tested, 3.8% active; AID 1259416; in the data active = activity change below about -70%, passing the limit was not always enough;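 note: host cells are HeLa cells infected with Toxoplasma gondii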
* marks the source's active call; other numbers are inactive results; ! = not confirmed by another sample.

Screening CC(=O)Nc1nc(C)c(-c2ccc(Cl)c(S(=O)(=O)NCCO)c2)s1 returned Tg IFNy HTS -81*.
`COc1cccc(NC(=O)Nc2ccc3c(c2)C(=O)N(C)C[C@@H](OC)[C@@H](C)CN[C@H](C)CO3)c1` gave Tg IFNy HTS -26.
For Cn1cc(NC(=O)CN2CCCCC2c2nc3ccc(F)cc3[nH]2)cn1 (stereo not given) the results were Tg IFNy HTS 16.
Screening COc1ccc(-c2nc(N3CCCC3)c3ccccc3n2)cc1 returned Tg IFNy HTS -63.
`COc1nccnc1-c1ccc2c(c1)OCO2` gave Tg IFNy HTS 10.
`CC(C)NC(=O)N1CC[C@@H]2[C@@H](CO)N(C)c3ccc(-c4ccc(F)cc4)cc3[C@@H]21` gave Tg IFNy HTS -79*.
`COCCCNC1=NCCNC12CCN(S(=O)(=O)c1cc(C)cc(C)c1)CC2` gave Tg IFNy HTS 17.
Screening C[C@@H]1CN([C@@H](C)CO)C(=O)CCCn2nncc2CO[C@H]1CN(C)C(=O)Nc1ccccc1C(F)(F)F returned Tg IFNy HTS 39.
Cc1ccccc1-c1ncc(C2CC(=O)Nc3c2c(C2CC2)nn3C)s1 (stereo not given) was read as Tg IFNy HTS -13.
Screening COc1cccc(-c2nc3c(s2)CN(C(=O)Nc2ccc(OC)c(OC)c2)CC3)c1 returned Tg IFNy HTS 19.
`COC1C(O)C(CO)OC1n1cnc2c(NC3CCCCC3)ncnc21` (stereo not given) gave Tg IFNy HTS 12.
`CS(=O)(=O)c1ccc(-c2cc(N)nc3[nH]ccc23)cc1` gave Tg IFNy HTS 4.
For CC1(C)Cc2ccccc2-c2nc(-c3ccccc3)oc(=O)c21 the results were Tg IFNy HTS 6.
For CCn1ncnc1-c1c(-c2ccccc2)ncn1CCCN1CCCC1=O the results were Tg IFNy HTS 2.
CNC(=O)c1cc(C2CCC(CNC(=O)c3cnc(N(C)C)nc3)CC2)nc2ccccc12 (stereo not given) was read as Tg IFNy HTS 1.
Screening CCCC(=O)N1CCc2c([nH]c3ccccc23)C1c1ccc(Cl)cc1 (stereo not given) returned Tg IFNy HTS -104*.
Screening O=C(c1ccc(Br)cc1)N1CCc2c([nH]c3ccccc23)C1c1ccc(F)cc1 (stereo not given) returned Tg IFNy HTS -94*.
For CN(C)C(=O)c1ccc2ncnc(N3CCCCC3)c2c1 the results were Tg IFNy HTS -19.
`CCN1CCN(C(=O)c2ccc(N3CCC(N4CCC(Oc5ccc(F)cc5)CC4)CC3)cc2)CC1` gave Tg IFNy HTS 2.
Cc1ccc(-c2cc3c(=O)n(Cc4nc(-c5ccccc5)oc4C)ccn3n2)cc1 was read as Tg IFNy HTS 126.
O=C(CCCCCCC(=O)Nc1ccccc1)NO was read as Tg IFNy HTS -84*!.
`CCOC(=O)c1cc(C#N)c(Sc2nnc(SC)s2)nc1C(F)(F)F` gave Tg IFNy HTS -32.
For Cc1nc(-c2cccc(F)c2)sc1CCNS(=O)(=O)c1ccc(F)cc1F the results were Tg IFNy HTS 47.
Cc1cccc(-c2cc3nc4c(c(=O)n3[nH]2)CCC4)c1 was read as Tg IFNy HTS -100*.
`Cc1ccccc1N1CCCN(Cc2cnc(N3CCCC3)s2)CC1` gave Tg IFNy HTS 14.
For COCc1nn(CC2CC2)c2c1CN(Cc1cccs1)CC2 the results were Tg IFNy HTS -4.
`CCOC(=O)C1=C(C)NC(C)=C(C(=O)OC)C1c1cccc([N+](=O)[O-])c1` (stereo not given) gave Tg IFNy HTS -2.
`Oc1ccc(OCc2ccccc2)cc1` gave Tg IFNy HTS -33.
`Cc1ccc(Nc2nc(C(=O)Nc3cccc(Cl)c3)nc3ccccc23)cc1` gave Tg IFNy HTS 5.
COc1ccc(-c2nc(Cn3ccn4nc(-c5ccc(OC)c(OC)c5)cc4c3=O)c(C)o2)c(OC)c1 was read as Tg IFNy HTS 66.
Screening C=C(C)Cn1nc(C)c(CN(C)CCN2CCCCC2)c1C returned Tg IFNy HTS 25.
Screening O=C(NNc1nc2cc(F)ccc2n2cccc12)c1cnccn1 returned Tg IFNy HTS -81*.
O=C(Nc1cccc(-n2cnnn2)c1)c1ccccc1 was read as Tg IFNy HTS 2.
CCCCNC(=O)CCC1N=C2c3ccccc3N=C(SCc3ccccc3Cl)N2C1=O (stereo not given) was read as Tg IFNy HTS 4.
For CCN1C(=O)CCc2cc(NS(=O)(=O)Cc3ccc(Cl)cc3)ccc21 the results were Tg IFNy HTS -41.
COc1ccccc1-c1ccc2c(c1)[C@H]1[C@H](CCN1Cc1ccccc1F)[C@@H](CO)N2 was read as Tg IFNy HTS -56.
O=S(=O)(Cc1ccccc1)N1CC2CN(Cc3ccccc3)CC2C1 (stereo not given) was read as Tg IFNy HTS -14.
`CCO[C@H]1COC[C@@H]1NC(=O)Cc1nc2ccc(Cl)cc2[nH]1` gave Tg IFNy HTS -2.
Screening CN(Cc1n[nH]c2c1CCCCC2)C(=O)c1cn[nH]n1 returned Tg IFNy HTS -5.
`O=C(CN1C(=O)CCc2cc(Br)ccc21)Nc1ccccn1` gave Tg IFNy HTS 21.
For CC(C)c1nnsc1CN1CCCC1c1ccc(F)cc1 (stereo not given) the results were Tg IFNy HTS -16.
`Cc1noc(C)c1C(=O)OCc1ccc(-c2ccc(F)cc2F)o1` gave Tg IFNy HTS 28.
O=C(CCn1nnc2ccccc21)Nc1nnc(-c2ccc3c(c2)OCO3)s1 was read as Tg IFNy HTS -103*.
O=C(NC1CCC1)[C@H]1C[C@H]2CN(Cc3ccc(Cl)cc3)C[C@H]1O2 was read as Tg IFNy HTS -93*.
For Cn1cccc1C(=O)NCc1cn2c(n1)CN(Cc1cccs1)CC2 the results were Tg IFNy HTS 108.
Screening CCCN1C(=O)CCc2cc(NC(=O)c3cccc(C#N)c3)ccc21 returned Tg IFNy HTS -17.
Screening CCOC(=O)C1CCCN(C(=O)c2nc(-c3ccc(C)cc3)n3c2CCCCC3)C1 (stereo not given) returned Tg IFNy HTS 223.
For O=C1CCC(C(=O)N2CCc3[nH]nc(-c4cccc5ccccc45)c3C2)CN1 (stereo not given) the results were Tg IFNy HTS 2.
COc1ccc(C2CCCN2S(=O)(=O)c2cnc(NC(C)=O)s2)cc1OC (stereo not given) was read as Tg IFNy HTS 1.
Screening Cc1onc(-c2ccccc2)c1CNC(=O)Nc1csc2ccccc12 returned Tg IFNy HTS -98*.
Screening COc1ccccc1CNC(=O)CCC1N=C2c3ccccc3N=C(SCc3cccc(F)c3)N2C1=O (stereo not given) returned Tg IFNy HTS -14.
`CCN(CC)C(=O)c1cn(-c2ccccc2)nc1C12CC3CC(CC(C3)C1)C2` gave Tg IFNy HTS -4.
For COc1cc2c(cc1OC)C(c1ccc(OC(C)C)cc1)CC(=O)N2 (stereo not given) the results were Tg IFNy HTS 84.
CCOC(=O)c1ccc2c(c1)N(Cc1nc(-c3ccccc3)oc1C)C(=O)c1ccccc1S2 was read as Tg IFNy HTS 60.
Screening CC(C)(C)OC(=O)N1CCc2[nH]nc(Nc3ccccc3)c2C1 returned Tg IFNy HTS -5.
`COc1ccc(C)cc1NC(=O)Cn1ncc2c(N3CCOCC3)ncnc21` gave Tg IFNy HTS -44.
Cc1ccsc1-c1nc(CN2CCc3c(nc(CC4CC4)[nH]c3=O)C2)c(C)o1 was read as Tg IFNy HTS 11.
